This passage reports max response, outcome and Potency results from PubChem BioAssay (NCATS).

Values joined by “and” are separate entries in the source; they are usually repeats but may differ in a detail not shown here. Equal entries are not always repeated. Results filed as inconclusive are left out. Unmarked numbers belong to inactive results. Active and inactive are the calls of the source. The call rests on the fitted dose curve; in most records, active means well fitted inhibition curve with a large enough effect; inconclusive means small, poorly fitted or top-dose-only effect; inactive means flat fitted curve, though single readings scatter.

The test system of experiment [1] is CRL-7250. In words: Cytotoxic Profiling of Annotated Libraries Using Quantitative High-Throughput Screening (AID 1296008). Further: potency means the concentration at half of the fitted maximal effect. On max response: on the % scale 0 is the no-effect control and ±100 the full control effect. The note with it: Five cell lines viability, CellTiter-Glo ATP luminescence, 48-72 h; max response: active compounds read low. The gist of the method: (§1)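 Compounds were pin-transferred onto cells and incubated 48 or 72 hr at 37 degree Celsius, 95% humidity. CellTiter-Glo was added, plates sat 10 min at room temperature, then ATP-coupled luminescence was imaged as the viability read-out.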
For orientation: Cellular ATP, detected with luciferase, serves as a proxy for viable cell number.

Experiment [2] concerns HEK293. The description is as above. The following applies: Five cell lines viability, CellTiter-Glo ATP luminescence, 48-72 h; max response: active compounds read low. In short, it runs like this:
as §1

Experiment [3] has as its system HaCat. The description is as above. The following applies: Five cell lines viability, CellTiter-Glo ATP luminescence, 48-72 h; max response: active compounds read low. The gist of the method: as §1
Experiment [4] deals with KB-3-1. The experiment is described as above. The note with it: Five cell lines viability, CellTiter-Glo ATP luminescence, 48-72 h; max response: active compounds read low. In short, it runs like this:
as §1

Experiment [5] deals with NIH3T3. The experiment is described as above. The following applies: Five cell lines viability, CellTiter-Glo ATP luminescence, 48-72 h; max response: active compounds read low. In short, it runs like this:
as §1

Experiment [6] deals with HACAT. Description: qHTS assay to identify novel small-molecules to repurpose for Merkel cell carcinoma treatment (AID 1296009). Further: potency means the concentration at half of the fitted maximal effect. The following applies: MCC and control cell lines, CellTiter-Glo viability, 72 h; series mostly up to 44.8 µM. In short, it runs like this:
(§2)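 Cells exposed to NPC (8-point) and MIPE (11-point) compound dilutions for 72 hr at 37 degree celsius; viability read by CellTiter-Glo luminescence, normalized to no-cell and DMSO in-plate controls.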
A general note: In qHTS, concentration-response curves come from the screen itself.

In experiment [7] the test system is MCC-13. The description is as above. The following applies: MCC and control cell lines, CellTiter-Glo viability, 72 h; series mostly up to 46 µM. In short, it runs like this: as §2
The test system of experiment [8] is MKL-1. The description is as above. The following applies: MCC and control cell lines, CellTiter-Glo viability, 72 h; series mostly up to 46 µM. The gist of the method:
as §2

Experiment [9] relates to MKL-2. The description is as above. The note with it: MCC and control cell lines, CellTiter-Glo viability, 72 h; series mostly up to 46 µM. In short, it runs like this: as §2
Experiment [10] has as its system NIH3T3. The experiment is described as above. The following applies: MCC and control cell lines, CellTiter-Glo viability, 72 h; at 44.8 µM (top of the series) unless noted. The gist of the method: as §2
Experiment [11] has as its system PC49. In words: qHTS profiling for inhibitors of Plasmodium falciparum proliferation (AID 504749).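 Further: 0% = DMSO vehicle and full inhibition = artemisinin control.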 The following applies: P. falciparum in erythrocytes, SYBR Green DNA, 72 h; series mostly up to 28.7 µM. The gist of the method:
(§3)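 P. falciparum-infected erythrocytes (0.3% parasitemia, 2.5% hematocrit final) were exposed to compounds for 72 h at 37 C in 5% CO2, then lysed with SYBR Green buffer overnight at room temperature; parasite DNA fluorescence was normalized to artemisinin and DMSO controls.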

Experiment [12] concerns SC27B. The experiment is described as above. The note with it: P. falciparum in erythrocytes, SYBR Green DNA, 72 h; series mostly up to 28.7 µM. In short, it runs like this:
as §3

Experiment [13] relates to TAB109. The experiment is described as above. The following applies: P. falciparum in erythrocytes, SYBR Green DNA, 72 h; series mostly up to 28.7 µM. In short, it runs like this:
as §3

Experiment [14] deals with TAB113. Described as above. The note with it: P. falciparum in erythrocytes, SYBR Green DNA, 72 h; series mostly up to 28.7 µM. In short, it runs like this: as §3
For experiment [15], the system named is TAB165. The description is as above. The following applies: P. falciparum in erythrocytes, SYBR Green DNA, 72 h; series mostly up to 28.7 µM. The gist of the method: as §3
Experiment [16] concerns W2. The experiment is described as above. The note with it: P. falciparum in erythrocytes, SYBR Green DNA, 72 h; series mostly up to 28.7 µM. The gist of the method:
as §3

Experiment [17] has as its system MCC-26. In words: qHTS assay to identify novel small-molecules to repurpose for Merkel cell carcinoma treatment (AID 1296009). Further: potency means the concentration at half of the fitted maximal effect. The following applies: MCC and control cell lines, CellTiter-Glo viability, 72 h; series mostly up to 46 µM. The gist of the method: as §2
Experiment [18] concerns UISO. Described as above. The note with it: MCC and control cell lines, CellTiter-Glo viability, 72 h; series mostly up to 46 µM. The gist of the method:
as §2

Experiment [19] has as its system PC26. Description: qHTS profiling for inhibitors of Plasmodium falciparum proliferation (AID 504749).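 Further: 0% = DMSO vehicle and full inhibition = artemisinin control.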 The note with it: P. falciparum in erythrocytes, SYBR Green DNA, 72 h; series mostly up to 28.7 µM. The gist of the method: as §3
Further: nearly all actives have a fitted effect of over 60% in size.

As to `Cc1cn2cc(C(=O)N(C)CCO)cc(N[C@@H]3CCOc4cccc(C)c43)c2n1`, the max response in [1] was -0.414% and 0.78%; in experiment [2] it was -7.53% and -5.18%; in experiment [4] it was -1.9%. The compound was called inactive in [3], in [4], in experiment [5] and in [10]. For the same compound, the Potency result in experiment [6], in experiment [7], in [8] and in experiment [9] was “inactive” each time.

On to `CC1(C)O[C@@H]2C[C@@H]3[C@H]4C[C@@H](F)C5=CC(=O)C=C[C@]5(C)[C@@]4(F)[C@@H](O)C[C@]3(C)[C@]2(C(=O)CO)O1`, for which the Potency entry in experiment [11], in experiment [12], in experiment [13], in experiment [14], in experiment [15] and in experiment [16] was “inactive” in each case. The Potency result in experiment [7], in [17], in [8], in [9] and in [18] was “inactive” in each case. Further, the max response in [1] is -20%; in [2] it was -3.12%; in experiment [3], -6.44%; in experiment [5] it was -12.4%. Besides, in [4], the compound was classed as inactive.

Consider `COc1ccc(C=Cc2cc(OC)c(OC)c(OC)c2)cc1O`, for which the max response in experiment [1] was -82.4%; in [2] it was -79.1%; in [3], -0.114%; in experiment [5] it was -49.1%. Also, the Potency in experiment [4] was 0.001 µM (active). Also, the Potency result in [7], in [17] and in experiment [9] was “inactive” throughout.

Turning to `CCOc1cc2ncc(C#N)c(Nc3ccc(F)c(Cl)c3)c2cc1NC(=O)C=CCN(C)C`, the Potency in [1] was 105 nM (active); in experiment [2], 1.87 µM (active); in experiment [3], 16.6 nM (active); in experiment [4], 5.9 µM (active); in [5] it was 1.48 µM (active); in [7] it was 23.5 µM (active). The Potency in [17] was 14.8 µM (active); in [8] it was 14.8 µM (active); in experiment [9], 14.8 µM (active); in [18], 2.64 µM (active).

As for `COc1cc2c(Oc3ccc(NC(=O)C4(C(=O)Nc5ccc(F)cc5)CC4)cc3F)ccnc2cc1OCCCN1CCOCC1`, the Potency was 10.5 µM (active) and 8.2 µM (active) in experiment [1]; 8.33 µM (active) and 18.4 µM (active) in experiment [2]; 4.18 µM (active) and 6.51 µM (active) in experiment [3]; 1.32 µM (active) and 2.91 µM (active) in [4]; 526 nM (active) and 731 nM (active) in experiment [5]; 14.8 µM (active) in experiment [7]. Further, the values for the Potency in experiment [17], in experiment [8] and in [18] were 4.69 µM (active), 4.69 µM (active) and 6.62 µM (active), respectively.

Consider `C=CC(=O)Nc1cccc(Oc2nc(Nc3ccc(N4CCN(C)CC4)cc3)ncc2Cl)c1`, for which the Potency was 4.18 µM (active) and 920 nM (active) in experiment [1]; 5.26 µM (active) and 9.2 µM (active) in [2]; 1.18 µM (active) and 2.31 µM (active) in experiment [3]; 2.96 µM (active) and 5.8 µM (active) in experiment [4]; 3.72 µM (active) and 6.51 µM (active) in experiment [5]; 7.43 µM (active) in [7]. Besides, the Potency in [17] is 11.8 µM (active); in [8], 3.32 µM (active); in experiment [9] it was 8.33 µM (active).

Consider `CN1c2cc(O)c(N=NC(N)=O)cc2CC1S(=O)(=O)O` (centres undefined), for which the Potency entry in experiment [19], in experiment [11], in [12], in experiment [13], in [14] and in experiment [15] was “inactive” each time. In addition, the Potency entry in experiment [16], in experiment [7], in experiment [17], in [8], in experiment [9] and in experiment [18] was “inactive” throughout. For the same compound, the compound was classed as inactive in experiment [1], in [4], in experiment [5] and in [10]. Further, the max response in experiment [2] is 2.9%; in experiment [3], -1.08%.

With `COc1ccc(-c2cc3c(C)nc(N)nc3n(C3CCC(OCCO)CC3)c2=O)cn1` (centres undefined), the Potency is 23.5 nM (active) and 231 nM (active) in [1]; 66.2 nM (active) and 411 nM (active) in experiment [2]; 52.6 nM (active) and 2.31 µM (active) in [3]; 105 nM (active) and 517 nM (active) in experiment [4]; 1.3 µM (active) in experiment [5]; 1.87 µM (active) in experiment [7]. The Potency in [17] is 1.32 µM (active); in experiment [8] it was 4.18 µM (active); in experiment [9], 0.166 µM (active); in experiment [18] it was 0.166 µM (active).

Regarding `Cn1c(=O)n(-c2ccc(C(C)(C)C#N)cc2)c2c3cc(-c4cnc5ccccc5c4)ccc3ncc21`, the Potency in experiment [1] was 259 nM (active) and 235 nM (active); in experiment [2] it was 326 nM (active) and 26.4 nM (active); in experiment [4] it was 731 nM (active) and 16.6 nM (active); in experiment [5], 580 nM (active) and 46.9 nM (active). Further, the compound was classed as inactive in [3]. In addition, the Potency entry in [6], in [8] and in experiment [9] was “inactive” each time.

As to `CC(C)c1ccc(Cn2ccc3c4c(N)nc(NC5CC5)nc4ccc32)cc1`, the Potency in [1] was 3320 nM (active); in experiment [2], 1.18 µM (active); in [3], 37200 nM (active); in experiment [4], 1.32 µM (active); in experiment [5], 4.69 µM (active); in experiment [7] it was 1.05 µM (active). For the same compound, the Potency was 16.6 µM (active) in [17], 14.8 µM (active) in experiment [8], 4.18 µM (active) in experiment [9] and 14.8 µM (active) in experiment [18].
